Test results taken from publication PMC7819943, “Rice protein-binding microarrays: a tool to detect cis-acting elements near promoter regions in rice”.
Whole data set: some 68,000 sequences, median “fluorescence intensity (a.u.)” near 9,100, cut for the highest 2% near 16,000. The sample holds the highest values, similar sequences and a random draw of the others, so the mix is not that of the screen.

Molecular target: OsWRKY34 (Oryza sativa, UniProt Q0JBA9 1-250)
Test: protein-binding microarray (RPBM); PBS, 2% BSA, 51.3 ng/ul salmon testes DNA, 50 uM zinc acetate, 200 nM TF, 25 C, 1 h; high values mean tight binding
Conditions: protein: recombinant; tags: N-terminal polyhistidine and DsRed monomer fusion (pET32a); label: CyDye5-dUTP incorporated in the synthesized complementary strand; 3' TTTTT single-stranded linker to array surface; dsDNA, one strand shown
Procedure, shortened: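 Polyhistidine-tagged DsRed fusions of transcription factors, joined at the N-terminus, were expressed in E. coli BL21-CodonPlus and isolated on Ni–NTA. They were incubated at 200 nM for 1 h at 25 °C on a custom Agilent array, double-stranded and BSA-blocked, in PBS with 2% BSA, salmon testes DNA and 50 µM zinc acetate. The binding signal is per-feature fluorescence intensity (arbitrary units) read on an Axon 4000B scanner after washing.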

Chain of OsWRKY34 (Q0JBA9 entry or part of it): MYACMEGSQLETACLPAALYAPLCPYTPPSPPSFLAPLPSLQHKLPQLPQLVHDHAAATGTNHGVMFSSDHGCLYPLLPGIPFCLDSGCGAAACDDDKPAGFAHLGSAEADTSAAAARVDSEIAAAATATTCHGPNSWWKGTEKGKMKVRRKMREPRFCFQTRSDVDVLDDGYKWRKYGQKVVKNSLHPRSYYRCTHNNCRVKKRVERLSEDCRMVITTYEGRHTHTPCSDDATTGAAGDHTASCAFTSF

Row | Sequence | binding signal
1 | TCTCCTATCCAGTTGGATTCCCAAAATTTCGCCTTTCGTCCGGAGTCACCTAGTGCAG | 8070 fluorescence intensity (a.u.)
2 | TCGCTCTCGTTGGATTCGGTTTGGTTTGGTTTGGGCCATGCGGAGTCACCTAGTGCAG | 18700 fluorescence intensity (a.u.)
3 | TGTATGATGCCTTTAACTTTTTAACCAACGTTTAATGTTTCGGAGTCACCTAGTGCAG | 9010 fluorescence intensity (a.u.)
4 | TTGTGAGTGTGTATGTGTTTATGGTGTGTAATTTTTTTTACGGAGTCACCTAGTGCAG | 9320 fluorescence intensity (a.u.)
5 | TCACATCTCATTTTATGTTGGTTTTTTATGGGACGGGAGGCGGAGTCACCTAGTGCAG | 10200 fluorescence intensity (a.u.)
6 | ATACCCGTCTTTTCCTTCCCTTTCATCAATTGCCTCTTGTCGGAGTCACCTAGTGCAG | 11500 fluorescence intensity (a.u.)
7 | AATGGTTTGGTTGTTGTTTTTTTTAAAAAAAACTTTCAGGCGGAGTCACCTAGTGCAG | 8170 fluorescence intensity (a.u.)
8 | GGGGAGGTTGCTGCTGCTGCTGGGCGGGTGGGCGGAGGGGCGGAGTCACCTAGTGCAG | 28100 fluorescence intensity (a.u.)
9 | TGGATTTGGCGGCGGCGGCGGCTTCGAGGGGAGGGGCTCTCGGAGTCACCTAGTGCAG | 15300 fluorescence intensity (a.u.)
10 | TCCAACTCACTTATCTCGTTTTCCGCGCACACGTTTTTTACGGAGTCACCTAGTGCAG | 16500 fluorescence intensity (a.u.)
11 | CTCTGACTCTCTGTTCCAATTCCCACACGTTTCTCTCGCGCGGAGTCACCTAGTGCAG | 14800 fluorescence intensity (a.u.)
12 | GCTGCTCGGATTTGATTGATTGATTGATTGGCGGGTGGTCCGGAGTCACCTAGTGCAG | 8590 fluorescence intensity (a.u.)
13 | TGTTGGGTTGGGTTGGGTTGGGTTGGGTCCGTCCGATGAACGGAGTCACCTAGTGCAG | 24200 fluorescence intensity (a.u.)
14 | ATCCTATATTTGTTGCAGTTCATTCATTTCATCACCAGTTCGGAGTCACCTAGTGCAG | 8840 fluorescence intensity (a.u.)
15 | AACTTTTTGATATACGCTCGATCATTCATCTTATTGAATACGGAGTCACCTAGTGCAG | 8030 fluorescence intensity (a.u.)
16 | CGATCCGCTTGCAGGCGGCGGCGGCGGGAGGGTGGTGGGGCGGAGTCACCTAGTGCAG | 18000 fluorescence intensity (a.u.)
17 | GATATTTTGCTTGTATTGTTCGACCACTCGTCTTATTAAACGGAGTCACCTAGTGCAG | 8040 fluorescence intensity (a.u.)
18 | CCATTTAGATTGGTGCCATTTTAAACTATATCTTTTTCTTCGGAGTCACCTAGTGCAG | 8220 fluorescence intensity (a.u.)
19 | CACATGCTTATACCGTTCGTGCTGGAGTTCCTGATCGATGCGGAGTCACCTAGTGCAG | 8070 fluorescence intensity (a.u.)
20 | CGTCTTGTCTTGGCGTATGTTGGCTTGTATGTTGTTCCGTCGGAGTCACCTAGTGCAG | 10500 fluorescence intensity (a.u.)
21 | AACCGAAATCACTTTGGCAGCATGTTTTCCTCTGTAACCACGGAGTCACCTAGTGCAG | 9350 fluorescence intensity (a.u.)

Row | Sequence | binding signal
22 | ACCTACTTTTCGTCCCTTAATTCTGTGGCTATGTTCAAATCGGAGTCACCTAGTGCAG | 12700 fluorescence intensity (a.u.)
23 | TGACGCCGTTGGTTTTTTTAAACATGTTTGACCATTCGTCCGGAGTCACCTAGTGCAG | 8990 fluorescence intensity (a.u.)
24 | TCTCACTCTCGAGCCATCGTCTTCAGCTCGCTCATTACTGCGGAGTCACCTAGTGCAG | 9030 fluorescence intensity (a.u.)
25 | GGGTTTTCCACGTTAAATCTCGTGTCTTCTGTGTTTGATCCGGAGTCACCTAGTGCAG | 12000 fluorescence intensity (a.u.)
26 | CCTCCGTTTCTAAATATTTAACGCCATTGACTTTTTAGCACGGAGTCACCTAGTGCAG | 9160 fluorescence intensity (a.u.)
27 | CAGCAGTGTGTGTAAGAGGAGAGAGAAGCAGTGCCCTTTACGGAGTCACCTAGTGCAG | 8530 fluorescence intensity (a.u.)
28 | CCACTGCATACCAACACCAACCACTGTACTAGCACTACTACGGAGTCACCTAGTGCAG | 8980 fluorescence intensity (a.u.)
29 | TATCCACATACCACCTCTCCATTGGACCACAGTTTCTCTCCGGAGTCACCTAGTGCAG | 8340 fluorescence intensity (a.u.)
30 | ACCTTTTTAAATATTTGACACTGTCGACTTTTTAGCACATCGGAGTCACCTAGTGCAG | 9730 fluorescence intensity (a.u.)
31 | GTGCCTAACAATCTGCTGCTTTTTACCCGCCAAGTATCTTCGGAGTCACCTAGTGCAG | 8180 fluorescence intensity (a.u.)
32 | TAACTGCGTTGACATGTCGCCTTGCTATACTCACATTCTTCGGAGTCACCTAGTGCAG | 9470 fluorescence intensity (a.u.)
33 | GGTTTGGCTTTGCTTCTTCCTCGCGCGGCGCCTCCCATCCCGGAGTCACCTAGTGCAG | 9260 fluorescence intensity (a.u.)
34 | CACCATTGACTTTTTAGCATATGTTTGACCGTTCGTCTTACGGAGTCACCTAGTGCAG | 18200 fluorescence intensity (a.u.)
35 | ACGCCGTTGACTTTTTAAAATATGTTTGACCGTTTATCTTCGGAGTCACCTAGTGCAG | 45700 fluorescence intensity (a.u.)
36 | TTCACCACCACCGCCACGGCCTCTGCCTCTCGCTCTCTCTCGGAGTCACCTAGTGCAG | 10200 fluorescence intensity (a.u.)
37 | TCCTTCCATCTCTCTGCTCACTTCACTTCACCTTCCAATGCGGAGTCACCTAGTGCAG | 9020 fluorescence intensity (a.u.)
38 | ACTGTTGGAGTGGGAGTGGGGAATTCTAGGGTTTTGCAATCGGAGTCACCTAGTGCAG | 12300 fluorescence intensity (a.u.)
39 | TGTCAGGTCAAATCGGGGAGGCGGGGTGCGTACCAACGGTCGGAGTCACCTAGTGCAG | 11900 fluorescence intensity (a.u.)
40 | ACTCCCTCCATTTTTTTAATTGACGACGCCATTGACTTTTCGGAGTCACCTAGTGCAG | 9350 fluorescence intensity (a.u.)
41 | CGCCGTTGACTTTTCATATAATATTTAACAATTCGCTTTACGGAGTCACCTAGTGCAG | 36800 fluorescence intensity (a.u.)
42 | CGGCGGCGGCGACCGCGGGTAGGGTGGGTGGCGCGGGCCGCGGAGTCACCTAGTGCAG | 9330 fluorescence intensity (a.u.)
